Measurements reported in the supplement of paper PMC10011410.
± gives the standard deviation of the averaged measurements.

Tested on: AmpC beta-lactamase (E. coli)
Assay: AmpC inhibition relative to DMSO; higher = more inhibition
Procedure: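 Aggregation counter-screen: inhibition of E. coli AmpC beta-lactamase (5 nM, nitrocefin substrate, 50 mM sodium phosphate pH 7.0, RT, 5 min) by KAT inhibitors at 4, 11, 33 and 100 uM, with or without 0.01% Triton X-100. Percent inhibition is relative to DMSO controls. Four technical replicates.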

[1] = 4 µM, detergent: 0.01% Triton X-100
[2] = 11 µM, detergent: 0.01% Triton X-100
[3] = 33 µM, detergent: 0.01% Triton X-100
[4] = 100 µM, detergent: 0.01% Triton X-100
[5] = 100 µM, detergent: no detergent

Question: What does the source list for `COc1cc(/C=C/c2cc(/C=C/c3ccc(O)c(OC)c3)n(-c3ccc(C(=O)[O-])cc3)n2)ccc1O.[Na+]`?
Answer: AmpC inhibition [1]: 1.31 ± 3%; AmpC inhibition (4 µM, detergent: no detergent): -4.8 ± 14%; AmpC inhibition [2]: 2.98 ± 1.9%; AmpC inhibition (11 µM, detergent: no detergent): -29.6 ± 5.8%; AmpC inhibition [3]: 4.87 ± 2.2%; AmpC inhibition (33 µM, detergent: no detergent): -38.3 ± 23%; AmpC inhibition [4]: 2.96 ± 6%; AmpC inhibition [5]: -2.93 ± 15%

Question: Which results are given for `COc1ccc(/C(Cl)=C(\C=O)c2ccc(OC)cc2)cc1`?
Answer: AmpC inhibition [1]: 2.6 ± 2.4%; AmpC inhibition (4 µM, detergent: no detergent): 17.8 ± 21%; AmpC inhibition [2]: 4.97 ± 1.2%; AmpC inhibition (11 µM, detergent: no detergent): 3.2 ± 5.5%; AmpC inhibition [3]: 1.35 ± 3.3%; AmpC inhibition (33 µM, detergent: no detergent): -9.16 ± 9.6%; AmpC inhibition [4]: -4.79 ± 8.1%; AmpC inhibition [5]: 1.57 ± 3.4%

Question: `CC(C)([C@](C1=O)(C2=O)C/C=C(C)\C)[C@@H](C[C@]31C[C@@H](C(C)(OC3=C2C(C4=CC(O)=C(C=C4)O)=O)C)C/C=C(C)\C)C/C=C(C)\C` was tested. Which AmpC inhibition [1] did it give?
Answer: The AmpC inhibition was 8.42 ± 5.3%.

Question: What about the AmpC inhibition (4 µM, detergent: no detergent) of the same compound?
Answer: The AmpC inhibition was 13.3 ± 3.5%.

Question: What about the AmpC inhibition [2] of the same compound?
Answer: The AmpC inhibition was 4.79 ± 3.2%.

Question: And the AmpC inhibition (11 µM, detergent: no detergent)?
Answer: The AmpC inhibition was 90 ± 9.4%.

Question: And the AmpC inhibition [3]?
Answer: The AmpC inhibition was 4.67 ± 6.9%.

Question: And the AmpC inhibition (33 µM, detergent: no detergent)?
Answer: Its AmpC inhibition is 93.15 ± 0.89%.

Question: What about the AmpC inhibition [4] of the same compound?
Answer: The AmpC inhibition was 2.77 ± 1.7%.

Question: What about the AmpC inhibition [5] of the same compound?
Answer: The AmpC inhibition was 92.3 ± 0.78%.

Question: Which AmpC inhibition [1] does the source give for `CC(Cc1ccc(O)c(O)c1)C(C)Cc1ccc(O)c(O)c1` (stereo not given) here?
Answer: The AmpC inhibition was 0.262 ± 1.6%.

Question: And the AmpC inhibition (4 µM, detergent: no detergent)?
Answer: The AmpC inhibition was 2.98 ± 9.9%.

Question: And the AmpC inhibition [2]?
Answer: The AmpC inhibition was -1.09 ± 14%.

Question: What about the AmpC inhibition (11 µM, detergent: no detergent) of the same compound?
Answer: The AmpC inhibition was 23.2 ± 4%.

Question: And the AmpC inhibition [3]?
Answer: Its AmpC inhibition is 1.16 ± 12%.

Question: What about the AmpC inhibition (33 µM, detergent: no detergent) of the same compound?
Answer: Its AmpC inhibition is 47.4 ± 7.5%.

Question: And the AmpC inhibition [4]?
Answer: Its AmpC inhibition is -4.88 ± 5.5%.

Question: What about the AmpC inhibition [5] of the same compound?
Answer: Its AmpC inhibition is 86 ± 2.8%.

Question: Which AmpC inhibition [1] does the source give for `O=C(OCC)/C(C(OCC)=O)=C\CCCCCCCCCCCCCC` here?
Answer: The AmpC inhibition was 5.31 ± 3.4%.

Question: And the AmpC inhibition (4 µM, detergent: no detergent)?
Answer: The AmpC inhibition was -0.349 ± 2.3%.

Question: What about the AmpC inhibition [2] of the same compound?
Answer: The AmpC inhibition was 1.25 ± 19%.

Question: What about the AmpC inhibition (11 µM, detergent: no detergent) of the same compound?
Answer: Its AmpC inhibition is 41.5 ± 10%.

Question: And the AmpC inhibition [3]?
Answer: Its AmpC inhibition is 6.47 ± 3.7%.

Question: And the AmpC inhibition (33 µM, detergent: no detergent)?
Answer: The AmpC inhibition was 50.3 ± 16%.

Question: And the AmpC inhibition [4]?
Answer: The AmpC inhibition was 1.39 ± 4.3%.

Question: What about the AmpC inhibition [5] of the same compound?
Answer: The AmpC inhibition was 86.8 ± 6.6%.
